Data from PubChem BioAssay AID1851 (National Center for Advancing Translational Sciences (NCATS), 2009).
Where “and” joins values, the source holds several entries; their conditions need not be identical. Equal entries are not always repeated. About 4,000 (25%) of roughly 16,000 compounds were called active. Roughly 26% stayed inconclusive and do not appear here. Calls follow the shape of the dose curve; as a rule, active = well fitted curve in the direction sought with a large enough effect; inconclusive = small, poorly fitted or top-dose-only effect, or effect the other way; inactive = no such curve, though single readings can be large or run the other way. Only a sample is shown. Some compounds were tested as several samples or in several runs, with calls that do not always agree.

target: Cytochrome P450 2C9 (Homo sapiens) (UniProt P11712); assay: Cytochrome panel assay with activity outcomes; details: recombinant CYP, pro-luciferin dealkylation, luminescence, p450-cyp2c9; series mostly up to 57.1 µM
Sequence (P11712 whole entry, looked up): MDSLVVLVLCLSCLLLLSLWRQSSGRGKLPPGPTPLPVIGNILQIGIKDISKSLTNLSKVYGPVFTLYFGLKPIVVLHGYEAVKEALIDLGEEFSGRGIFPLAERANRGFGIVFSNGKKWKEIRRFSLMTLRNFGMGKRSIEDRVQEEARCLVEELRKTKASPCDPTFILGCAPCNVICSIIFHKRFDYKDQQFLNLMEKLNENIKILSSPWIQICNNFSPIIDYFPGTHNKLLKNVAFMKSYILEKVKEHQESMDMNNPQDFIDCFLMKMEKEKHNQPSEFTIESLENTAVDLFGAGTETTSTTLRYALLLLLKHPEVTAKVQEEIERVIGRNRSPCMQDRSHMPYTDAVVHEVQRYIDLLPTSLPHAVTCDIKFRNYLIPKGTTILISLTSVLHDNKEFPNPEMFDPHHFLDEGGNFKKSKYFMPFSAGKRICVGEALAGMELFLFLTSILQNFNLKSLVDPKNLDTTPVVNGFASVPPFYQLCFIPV
% is scaled to controls: 0 for no effect and ±100 for the full control effect.

Q: Cc1nnc2ccc(-c3cccc(C(F)(F)F)c3)nn12 was tested. Which activity, negative = inhibition did it give?
A: inactive

Q: For Cc1cc(C(C)(C)C)cc(C)c1CC1=NCCN1, which activity, negative = inhibition is on record?
A: inactive

Q: With C/C=C1\C[N@@+]2(C)CC[C@@]34C(=C(C=O)[C@H]1C[C@H]32)Nc1ccccc14 as the compound, how does the activity, negative = inhibition read?
A: -12% [at 25.6 µM] (inactive)

Q: With CC1(C)CCC(C)(C)c2c1ccc(O)c2Cc1c(O)ccc2c1C(C)(C)CCC2(C)C as the compound, how does the activity, negative = inhibition read?
A: -17.2% [at 11.4 µM] (inactive)

Q: NCCCC[C@H](N[C@@H](CCc1ccccc1)C(=O)O)C(=O)N1CCC[C@H]1C(=O)O was tested. Which activity, negative = inhibition did it give?
A: inactive

Q: Which activity, negative = inhibition does the source give for C[C@H](c1ccccc1)N1CCN([C@@H](C)c2ccccc2)CC1 here?
A: 5.45% [at 11.4 µM] (inactive)

Q: CCCN1CCC[C@@H]2Cc3[nH]ncc3C[C@H]21 was tested. Which activity, negative = inhibition did it give?
A: inactive

Q: With O=C1CC[C@@]2(O)[C@H]3Cc4ccc(O)c5c4[C@@]2(CCN3CC2CC2)[C@@H]1O5 as the compound, how does the activity, negative = inhibition read?
A: inactive

Q: For CC(=O)O[C@@H]1CN2CCC1CC2, which activity, negative = inhibition is on record?
A: inactive

Q: With COc1cc(C[C@H](C)N)c(OC)cc1I as the compound, how does the activity, negative = inhibition read?
A: inactive

Q: With c1ccc(C2CC2)c(OCC2=NCCN2)c1 as the compound, how does the activity, negative = inhibition read?
A: inactive

Q: For COC[C@H]1OC(=O)c2coc3c2[C@@]1(C)C1=C(C3=O)[C@H]2CCC(=O)[C@@]2(C)C[C@H]1OC(C)=O, which activity, negative = inhibition is on record?
A: inactive

Q: C[C@]12CC[C@H](O)C[C@@H]1CC[C@H]1[C@H]2CC[C@]2(C)[C@H](C(=O)CO)CC[C@@H]12 was tested. Which AC50 did it give?
A: 25.1 µM (active)

Q: With Cc1nc(-c2ccc(-c3ccc(C(=O)N4CCc5cc6c(cc54)C4(CCN(C)CC4)CO6)cc3)c(C)c2)no1 as the compound, how does the AC50 read?
A: inactive and 7.94 µM (active)

Q: With C[C@H]1CC[C@]2(OC1)O[C@@H]1C[C@@H]3[C@@H]4CC[C@H]5C[C@@H](O)CC[C@]5(C)[C@@H]4CC(=O)[C@@]3(C)[C@H]1[C@@H]2C as the compound, how does the activity, negative = inhibition read?
A: inactive

Q: Which activity, negative = inhibition does the source give for CCCN1CCO[C@@H]2c3cc(O)ccc3OC[C@H]21 here?
A: inactive

Q: Which activity, negative = inhibition does the source give for COc1c2c(cc3c1OCO3)CCN(C)C2 here?
A: 20.3% [at 25.6 µM] (inactive)

Q: Which AC50 does the source give for O=C(c1ccco1)N1CCC[C@@]2(CCN(Cc3ccncc3)C2)C1 here?
A: 3.16 µM (active)

Q: Which AC50 does the source give for COC(=O)N1CCN(C(=O)Cc2ccc(Cl)c(Cl)c2)[C@H](CN2CCCC2)C1 here?
A: inactive and 12.6 µM (active)

Q: For C[C@H]1C(=O)O[C@@H]2CCN3CC=C(COC(=O)[C@@](C)(O)[C@@]1(C)O)[C@H]23, which activity, negative = inhibition is on record?
A: inactive

Q: How did the activity, negative = inhibition turn out when O=[N+]([O-])c1cc([As](=O)(O)O)ccc1O was run?
A: -8.02% [at 25.6 µM] (inactive)

Q: How did the activity, negative = inhibition turn out when C=CCN1CC[C@]23c4c5ccc(O)c4O[C@@H]2/C(=N/NC(=O)c2ccccc2)CC[C@@]3(O)[C@H]1C5 was run?
A: inactive

Q: Which AC50 does the source give for CCCCc1nc2ccccc2c(=O)n1-c1ccccc1[N+](=O)[O-] here?
A: 11.2 µM (active)

Q: With N[C@@]1(C(=O)O)CC[C@H](C(=O)O)C1 as the compound, how does the activity, negative = inhibition read?
A: inactive

Q: C[N+]1([O-])[C@@H]2CC(OC(=O)[C@@H](CO)c3ccccc3)C[C@@H]1[C@H]1O[C@H]12 (stereo partly specified) was tested. Which activity, negative = inhibition did it give?
A: inactive

Q: N[C@@H]1C=CC=C(C(=O)O)C1 was tested. Which activity, negative = inhibition did it give?
A: inactive

Q: With Cc1cc(Cc2cc(C)c(N)cc2N)c(N)cc1N as the compound, how does the activity, negative = inhibition read?
A: -2.47% [at 11.4 µM] (inactive)

Q: With O=C(C1CC(=O)N(C2CCCC2)C1)N1CCC2(CC1)OCCO2 (stereo unspecified) as the compound, how does the activity, negative = inhibition read?
A: inactive

Q: Cc1ccc(S(=O)(=O)NCC2CCC(C(=O)N3CCC4(CC3)OCCO4)CC2)cc1 (stereo unspecified) was tested. Which activity, negative = inhibition did it give?
A: inactive

Q: How did the AC50 turn out when O=C(Oc1ccccc1)N1CCC2(CC1)CN(Cc1ccncc1)C2 was run?
A: 3.16 µM (active)

Q: For C[C@@]12CC[C@H]3[C@@H](CC[C@@H]4C[C@H]5S[C@H]5C[C@]43C)[C@H]1CC[C@H]2O, which AC50 is on record?
A: 0.00501 µM (active)

Q: CCOC(=O)c1ncn2c1[C@H]1CCCN1C(=O)c1cc(OC)ccc1-2 was tested. Which activity, negative = inhibition did it give?
A: inactive

Q: With CCN(CC)C1=NC(=[N+](CC)CC)c2ccccc21 as the compound, how does the activity, negative = inhibition read?
A: inactive

Q: With CCCc1nc2ccccc2c(=O)n1-c1ccc(OC)cc1 as the compound, how does the AC50 read?
A: 25.1 µM (active)

Q: Which AC50 does the source give for COCC(=O)N1CCC2(CCCN(Cc3ccncc3)C2)CC1 here?
A: 5.01 µM (active)

Q: For c1ccc(C[C@@H](c2ccccc2)N2CCCCC2)cc1, which activity, negative = inhibition is on record?
A: inactive

Q: Which activity, negative = inhibition does the source give for CN(C(=O)Cc1ccc(Cl)c(Cl)c1)[C@@H](CN1CCCC1)c1cccc(OCC(=O)O)c1 here?
A: inactive

Q: With O=C(CCCN1CCC2(CC1)C(=O)NCN2c1ccccc1)c1ccc(F)cc1 as the compound, how does the activity, negative = inhibition read?
A: inactive

Q: For C[C@H](N)c1cccc(Cl)c1Cl, which activity, negative = inhibition is on record?
A: inactive

Q: With CCCCC/C=C\C/C=C\C/C=C\C/C=C\CCCC(=O)Nc1ccc(O)cc1 as the compound, how does the AC50 read?
A: 5.01 µM (active)

Q: Which activity, negative = inhibition does the source give for O=c1[nH]c(=O)n([C@H]2C[C@H](O)[C@H](CO)O2)cc1/C=C\Br here?
A: inactive

Q: With NCCc1ccc(O)cc1 as the compound, how does the activity, negative = inhibition read?
A: inactive

Q: How did the activity, negative = inhibition turn out when CN1CCN(c2ccc3ccccc3n2)CC1 was run?
A: inactive

Q: Which AC50 does the source give for COc1cc(N)c(Cl)cc1C(=O)N[C@@H]1CN2CCC1CC2 here?
A: 12.6 µM (active)

Q: With CCN(CC)C(=O)N[C@@H]1C[C@H]2c3cccc4[nH]cc(c34)C[C@@H]2N(C)C1 as the compound, how does the activity, negative = inhibition read?
A: inactive

Q: Which AC50 does the source give for CC(C)CCn1c(N)c(C(=O)NCc2cccs2)c2nc3ccccc3nc21 here?
A: 10 µM (active)

Q: COc1ccc(CNC(=O)/C=C\c2ccc3[nH]cc(CCN(C)C)c3c2)cc1 was tested. Which activity, negative = inhibition did it give?
A: inactive

Q: For O=c1[nH]oc2c1CCNC2, which activity, negative = inhibition is on record?
A: inactive

Q: Which activity, negative = inhibition does the source give for CCN1C[C@]2(C)CC[C@H](OC)[C@@]34[C@@H]2[C@H](OC(C)=O)[C@]2(OCO[C@@]25C[C@@H](OC)[C@@H]2C[C@@]3(O)[C@H]5[C@@H]2OC)[C@H]14 here?
A: inactive

Q: CN(C)c1ccc(NC(=O)CN2C(=O)CN=C(c3ccccc3)c3ccccc32)cc1 was tested. Which activity, negative = inhibition did it give?
A: inactive

Q: CC(C)[C@@H]1CN[C@H](C(=O)O)[C@@H]1CC(=O)O was tested. Which activity, negative = inhibition did it give?
A: inactive

Q: For CCN1C[C@]2(COC)CC[C@H](O)[C@@]34[C@@H]5C[C@H]6[C@@H](OC)[C@H]5[C@](O)(C[C@@H]6OC)[C@@](O)([C@@H](OC)[C@H]23)[C@@H]14, which activity, negative = inhibition is on record?
A: inactive

Q: How did the activity, negative = inhibition turn out when N#C/C(=C\c1ccc(O)c(O)c1)C(=O)NCCCNC(=O)/C(C#N)=C/c1ccc(O)c(O)c1 was run?
A: inactive

Q: c1ccc(CN2CCN(Cc3ccc4c(c3)OCCO4)CC2)cc1 was tested. Which activity, negative = inhibition did it give?
A: inactive

Q: How did the activity, negative = inhibition turn out when O=C(Oc1ccc([N+](=O)[O-])cc1)N1CCC(N2CCCCC2)CC1 was run?
A: inactive

Q: For CN1CCc2cc3c(cc2[C@@H]1[C@@H]1OC(=O)c2c1ccc1c2OCO1)OCO3, which activity, negative = inhibition is on record?
A: inactive

Q: Which activity, negative = inhibition does the source give for Oc1ccc2c3c1O[C@H]1c4oc5ccccc5c4C[C@]4(O)[C@H](C2)N(CC2CC2)CC[C@@]314 here?
A: inactive

Q: For CC[C@@]1(O)C(=O)OCc2c1cc1n(c2=O)Cc2cc3ccccc3nc2-1, which activity, negative = inhibition is on record?
A: inactive

Q: For N[C@@H](CCCCP(=O)(O)O)C(=O)O, which activity, negative = inhibition is on record?
A: inactive

Q: With NC[C@@H](CC(=O)O)c1ccc(Cl)cc1 as the compound, how does the activity, negative = inhibition read?
A: inactive

Q: CC(=O)OCC(=O)[C@@H]1CC[C@H]2[C@H]3CC[C@H]4C[C@@H](O)CC[C@]4(C)[C@@H]3C(=O)C[C@@]12C was tested. Which activity, negative = inhibition did it give?
A: inactive
